Only some compounds are listed: those with a hit (about 2.9% of all), similar ones and a draw of the others.
DRD3 agonist – D3 dopamine receptor (human) agonism. D3R DiscoveRx beta-arrestin cells, luminescence, 90 min. 410,000 compounds, 0.58% hits. AID 652048. P35462. max activation, %; in the data active means max activation above about 30%; further: 0% is about no effect
Target sequence (P35462 whole entry, looked up): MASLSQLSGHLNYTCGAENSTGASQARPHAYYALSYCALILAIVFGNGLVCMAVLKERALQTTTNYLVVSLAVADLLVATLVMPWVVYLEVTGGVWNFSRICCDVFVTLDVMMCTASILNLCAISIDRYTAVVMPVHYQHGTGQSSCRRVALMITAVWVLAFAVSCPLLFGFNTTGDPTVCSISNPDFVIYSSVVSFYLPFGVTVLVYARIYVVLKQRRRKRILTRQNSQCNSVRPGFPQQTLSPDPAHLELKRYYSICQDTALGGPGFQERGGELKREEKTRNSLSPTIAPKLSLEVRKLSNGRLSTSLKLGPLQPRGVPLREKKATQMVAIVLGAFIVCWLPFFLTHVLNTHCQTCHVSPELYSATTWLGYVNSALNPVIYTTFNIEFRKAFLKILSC
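Agonist mode: compounds and dopamine controls were applied to plated cells for 90 min at 37 degrees C after an overnight attachment at 1500 cells/well. Luminescent read-out followed 30 - 60 minutes at room temperature with DiscoveRx detection reagent.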
DRD3 antagonist – D3 dopamine receptor (human) antagonism; D3R cells, DiscoveRx beta-arrestin luminescence, antagonist mode; stronger effect = lower value; AID 652054; max response, negative = inhibition, %; 360,000 compounds, 2.5% hits; P35462; in the data active means max response below about -50%; inconclusive means no clear call, values can overlap the other calls; further: on the % scale 0 is the no-effect control and ±100 the full control effect
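Cells expressing the human receptor were seeded at 1500 cells/well, incubated overnight at 37 degrees C in 5% CO2, then exposed to library compounds with dopamine controls for 90 minutes at 37 degrees C before luminescent detection.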
Integrin act MD – activates integrin-mediated alleviation for muscular dystrophy. 350,000 compounds, 0.064% hits. alpha7betagal myoblasts, beta-gal FDG fluorescence, 48 h. AID 624291. Potency, µM (highest dose often 38.3 µM), inactives show top-dose activation, usual class: activators; active means well fitted activation curve with a large enough effect; inconclusive means small, poorly fitted or top-dose-only effect; inactive means no such curve, though single readings can be large or run the other way;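 further: potency means the concentration at half of the fitted maximal effect; 100% = response of the positive control SU9516; nearly all actives have a fitted effect of over 60% in size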
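Alpha7betagal+/- myoblasts (passage 13) were plated 16-24 hr, then exposed to compounds (1:260 dilution of DMSO stock) for 48 hours at 37C. After MPER lysis, β-galactosidase reporter activity was read as FDG fluorescence (ex 480/em 540) after 30 minutes.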
* marks the source's active call; other numbers are inactive results; ? = inconclusive; . = no result given; [ ] = remark or other dose.

SMILES | DRD3 agonist | DRD3 antagonist | Integrin act MD
COc1ccc(NC(=S)NC(NC(=O)C(C)C)C(Cl)(Cl)Cl)c([N+](=O)[O-])c1 (stereo unspecified) | -1 | -69* | 5%
Clc1ccc(OCCCNCc2ccccc2)c2ccccc12 | -22 | -29 | -15%
COc1ccc(-c2cnc3c(NC=O)cc(-c4ccc(F)cc4)cn23)cc1OC | -1 | 9 | .
Cn1c(CNc2nc3ccccc3n2C)nc2ccccc21 | -11 | -70* | -15%
COC(=O)c1[nH]c2ccccc2c1NC(=O)CN1CCN(C(=O)c2ccco2)CC1 | 31* | -52* | -23%
CCOC(=O)c1ccccc1NC(=O)COC(=O)CCNS(=O)(=O)c1ccc(C)c(C)c1 | -8 | -9 | 11%
N#CC(=Cc1ccc(-c2ccccc2)cc1)C(=O)c1ccccc1 | 1 | 22 | .
O=c1cc(C(F)(F)F)[nH]c2c(C(F)(F)F)cccc12 | 24 | 57 | -44%
Clc1ccccc1OCc1nn[nH]n1 | 6 | -13 | 23%
COc1ccc(Cl)cc1-c1n[nH]c(=S)n1C1CCCCC1 | -2 | -60* | -9%
CN(C)CCOc1ccccc1-c1ccccc1 | -10 | ? | 29%
O=C(CN1/C(=C(/O)c2ccccc2)C(=O)c2ccccc2S1(=O)=O)c1ccccc1 | -2 | -88* | 4%
O=C(N/N=C/c1ccccc1Cl)c1cccc(F)c1 | -26 | -6 | 27%
CC1CCN(c2ccc3c(c2)S(=O)(=O)c2cccc(C(=O)O)c2C3=O)CC1 | -15 | -4 | 20%
COC(=O)c1scc(-c2ccc(C)cc2)c1S(=O)(=O)Nc1cc(C)ccc1OC | -2 | . | .
COc1ccc(/C=N/N2C(=O)CSC2=S)cc1 | 0 | -5 | 13%
O=C(O)Cn1nnc(-c2ccc(OCc3ccccc3)cc2)n1 | 3 | 9 | 1%
CCSc1nnc(NC(=O)c2ccccn2)s1 | -2 | -84* | -16%
O=C(NC(NC(=S)Nc1ccc(Cl)cc1Cl)C(Cl)(Cl)Cl)c1cccc([N+](=O)[O-])c1 (stereo unspecified) | -2 | -58* | -59%
O=C(c1ccccc1F)N1CCCc2ccccc21 | -3 | 6 | ?
COCC1=C(C(=O)OC)C(c2cccs2)n2ncnc2N1 (stereo unspecified) | 3 | 1 | 12%
CCC(C)[C@H]1CN=C(N)N1CCc1cccc2ccccc12 (stereo partly specified) | -17 | -12 | -33%
COc1cccc(Nc2nc3cc(C)ccc3nc2NS(=O)(=O)c2ccc(Cl)cc2)c1 | 43* | . | .
CC(CCc1ccc(O)cc1)NC1C2CC3CC(C2)CC1C3 (stereo unspecified) | 7 | -56* | -22%
CCN1CCN(CCCNC(=O)c2cnn(-c3ccc(OC)cc3)c2C2CCN(C(=O)OC(C)(C)C)CC2)CC1 | 1 | . | .
SMILES | DRD3 agonist | DRD3 antagonist | Integrin act MD
O=S1(=O)CCC(NS(=O)(=O)/C=C/c2ccccc2)C1 (stereo unspecified) | 1 | 6 | -8%
CC(C)(C)n1nnnc1C(c1ccccc1)N1CCN(c2ccccc2)CC1 (stereo unspecified) | -7 | 0 | .
COCC(C)NCc1cccc2ccccc12 (stereo unspecified) | -6 | -15 | -17%
O=C(CSc1nc2[nH]ncc2c(=O)[nH]1)Nc1ccc(OC(F)(F)F)cc1 | -1 | 0 | 24%
CCN(CC)CCOC(=O)c1cccc(Br)c1 | -15 | -58* | -28%
CCCCn1c(SCC(=O)N2CCC(C)CC2)nc2ccsc2c1=O | 30* | 11 | -32%
COc1ccc(Cl)cc1-c1cc(C(=O)NCc2cccc(Cl)c2)[nH]n1 | -13 | -71* | .
O=[N+]([O-])c1cccnc1Sc1ccc(Br)cc1 | 3 | -11 | 1%
CN1CCc2c(sc(NC(=O)c3ccco3)c2C(N)=O)C1 | -14 | ? | 2%
O=c1[nH]c2cc([N+](=O)[O-])c(NCCO)c([N+](=O)[O-])c2[nH]1 | -18 | -59* | 17%
COc1ccc(N2CC(NC(=O)NCC(C)C)CC2=O)cc1 (stereo unspecified) | 2 | 16 | 3%
CC1CCCN(CC(=O)NC(=O)NC2CCCCC2)C1 (stereo unspecified) | -1 | 9 | 15%
O=C(NCc1ccccc1C(F)(F)F)c1cccc2c1C(=O)c1ccc(N3CCCCC3)cc1S2(=O)=O | 33* | 56 | 15%
O=C(NN=Cc1ccc2c(c1)OCO2)C1CC1 | -9 | 1 | 14%
CC(=O)Nc1ccc(-c2ccnc3c2CC(C(=O)Nc2ccc(Cl)c(C(F)(F)F)c2)O3)cc1 (stereo unspecified) | -9 | -66* | .
O=c1[nH]nc(SCc2nc3ccccc3s2)n1C1CC1 | -4 | -12 | 17%
CC1(C(=O)NC2CCN(Cc3ccccc3)CC2)CCN1Cc1cc2ccccc2o1 (stereo unspecified) | -11 | -78* | .
NS(=O)(=O)c1ccc(NC(=O)c2ccc(CNS(=O)(=O)c3cc(C(F)(F)F)ccc3Cl)cc2)cc1 | 1 | 3 | 10µM*
O=S(=O)(NCc1ccc2c(c1)OCO2)c1cccc2cccnc12 | 1 | 1 | 8%
CCCN1CCc2nc(N3CCN(CC)CC3)ncc2C1 | 5 | . | .
CCOc1ccc(Br)cc1C1NC(=O)c2c(sc3c2CCN(C)C3)N1 (stereo unspecified) | 10 | . | .
CCCc1cc(C(=O)NNC(=S)NCC2CCCO2)cs1 (stereo unspecified) | -13 | 7 | -7%
C/C(=N\NC(=O)C(C)Sc1ccccc1)c1ccc([N+](=O)[O-])cc1 (stereo unspecified) | -1 | 0 | 1%
CCCn1nnnc1SCC(=O)NC1CCCC1 | 5 | -4 | -19%
N#CCCN1CCN(Cc2cc(-c3ccccc3)ccc2O)CC1 | -10 | -96* | 0%
SMILES | DRD3 agonist | DRD3 antagonist | Integrin act MD
Cc1nc2cc(-c3cccc(F)c3)nn2c(C)c1CCC(=O)N1CCN(c2ccc(F)cc2)CC1 | 3 | . | .
CC(C)[C@H](NC(=O)[C@@H]1Cc2c([nH]c3ccccc23)C2c3ccccc3C(=O)N21)C(=O)N1CCC[C@@H]1C(=O)O (stereo partly specified) | 40* | 29 | 22%
Cc1ccc(CN2CCN(Cc3ccccc3C(F)(F)F)CC2)cc1 | -29 | -72* | -48%
COc1ccc(CCNC(=O)COC(=O)c2ccc(F)c(S(=O)(=O)N3CCOCC3)c2)cc1 | 0 | -4 | -4%
CCOC(=O)C(C(=O)OCC)N(C#N)c1nc(SC)nc(N(C)C)n1 | -4 | 5 | 25%
COC(=O)[C@H]1C[C@H](OC(=O)NCc2ccc(OC)c(OC)c2)[C@@]2(O)CN(S(=O)(=O)c3ccc(C)cc3)CC2[C@H]1C(=O)OC (stereo partly specified) | 1 | 25 | 2%
COc1ccccc1-c1nnc(NC(C)=O)s1 | -5 | -88* | 33%
CN(Cc1ccccc1)C(=O)COC(=O)CCN1C(=O)C2CC=CCC2C1=O (stereo unspecified) | -4 | 9 | 42%
NC(=O)C1CCN(C(=O)CNC(=O)c2ccc(F)cc2)CC1 | -4 | -11 | -10%
COc1ccc2cc(C3c4cc(OC)c(OC)cc4CCN3C(=O)c3ccco3)c(=O)[nH]c2c1 (stereo unspecified) | 4 | -12 | 4%
O=C(NCc1ccncc1)/C(=N/O)c1ccccc1 | 9 | -53* | 17%
